For assay [1], the target named is PEG-3 (UniProt Q6IN02). Kind of assay: inhibition of PEG-3 promoter-driven reporter – cell-based, HeLa, luciferase, CREF/GAPDH counter-screen panel, dose response (AID 624167). Conditions: CREF/GAPDH counter-screens; HeLa PEG-Prom luciferase reporter, overnight, run 1, dose range 1, at 100 µM (top of the series) unless noted. (Counterscreens check selectivity or assay interference.)

Assay [2] deals with PEG-3 (UniProt Q6IN02). The assay is described as above. The conditions noted are these: CREF/GAPDH counter-screens; HeLa PEG-Prom luciferase reporter, overnight, run 2, dose range 1, at 100 µM (top of the series) unless noted.

Sequence of PEG-3 (Q6IN02 whole entry, looked up): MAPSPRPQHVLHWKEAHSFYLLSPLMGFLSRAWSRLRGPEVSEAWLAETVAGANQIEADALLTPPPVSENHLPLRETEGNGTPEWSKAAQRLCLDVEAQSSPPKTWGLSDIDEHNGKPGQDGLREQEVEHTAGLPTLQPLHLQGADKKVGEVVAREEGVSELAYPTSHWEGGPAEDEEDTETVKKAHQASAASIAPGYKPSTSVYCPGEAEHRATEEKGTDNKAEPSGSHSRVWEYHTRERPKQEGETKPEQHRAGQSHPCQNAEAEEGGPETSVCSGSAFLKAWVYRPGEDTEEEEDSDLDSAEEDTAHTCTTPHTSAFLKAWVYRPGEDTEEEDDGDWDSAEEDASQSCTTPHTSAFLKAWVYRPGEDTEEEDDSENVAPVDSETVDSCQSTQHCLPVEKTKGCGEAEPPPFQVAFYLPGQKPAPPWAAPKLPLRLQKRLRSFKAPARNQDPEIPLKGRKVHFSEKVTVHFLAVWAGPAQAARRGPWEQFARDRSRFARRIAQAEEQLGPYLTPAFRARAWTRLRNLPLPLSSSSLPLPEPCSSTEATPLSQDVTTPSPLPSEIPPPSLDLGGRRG

In the case of `Cc1ccc(S(=O)(=O)N(C)C)cc1NC(=O)c1cncc(Br)c1`, the values for the inhibition in assay [1] and in assay [2] were 82.4% and 83.7%, respectively.
Taken in the same sequence, the figures for `Oc1ccc(C[C@H]2CNCCN2CCc2cc(C(F)(F)F)cc(C(F)(F)F)c2)cc1` were 97.5% and 102%.
In the same order, the values of `C[C@@H](C(=O)Nc1ccc2c(c1)OCCO2)n1c(=O)[nH]c2ccccc2c1=O` are 53.8% and 39.3%.

For the origin of these results see PubChem BioAssay.
